About 83,000 compounds went through this panel and 20% of them were active in at least one assay; those are over-represented in the sample as a whole.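 Single-dose data. Exposure time 48 hours. Values below 10 considered active.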 Unmarked numbers belong to inactive results. The source made the active and inactive calls.
test system: HL-60(TB) leukemia; assay: NCI-60 one-dose screen, 48 h (100 = growth as untreated, 0 = no growth, -100 = all killed); conditions: 10 µM unless noted

SMILES | growth
O=C(Cn1cc(CO)nn1)Nc1nc2ccccc2s1 | 97.1%
CC(=O)N1c2ccccc2NC2=C(C(=O)NC2(C)C)C1c1ccco1 (stereo not given) | 65.1%
Cc1c2cnccc2c(C)c2c1c1cc(CO)ccc1n2C | -20% (active)
O=C1OC(c2ccc(-c3ccccc3)cc2)=C/C1=C/c1c2ccccc2cc2ccccc12 | 51%
O=C(N/N=C\c1cc(Br)cc(Br)c1O)N/N=C/c1cc(Br)cc(Br)c1O | 8.67% (active)
C=CC1=C(C(=O)O)N2C(=O)[C@@H](NC(=O)/C(=N\O)c3csc(N)n3)[C@H]2SC1 (stereo in doubt) | 118%
O=C(CNC(=O)c1cccc2ccccc12)Nc1ccccc1Oc1cccc(O)c1 | -24.1% [5 µM] (active)
CCn1c(Sc2nnc(Nc3ccccc3)s2)nc2c1c(=O)n(C)c(=O)n2C | 113%
Cc1ccc(/C=C2\C(=O)N(C)c3ccc(S(=O)(=O)Nc4ccc(C(C)(C)C)cc4)cc32)s1 | 93.1%
Cc1nnc(-c2cc3c(ccc4ccccc43)oc2=O)c2cn(-c3ccc(Cl)cc3)nc12 | 84.4%
CCc1ccc(Cc2cnc(NC(=O)c3cc(C)oc3C)s2)cc1 | -21.3% (active)
COc1ccc(C2CC(=O)Oc3c(OC)c4c(c(OC)c32)OCO4)cc1 (stereo not given) | 95.6%
Cc1ccc(C2=NN3C(C2)c2cc(Br)ccc2OC32CCN(Cc3ccccc3)CC2)o1 (stereo not given) | 90.4%
Nc1cc(O)cc(O)c1 | 98.6%
COC1=C(C)C(=O)c2c(c(CCCl)c3n2CCC3O)C1=O (stereo not given) | 50.3%
CCCCCCCCCCCCCCCC[N+]1(C)CCCC1c1cccnc1 (stereo not given) | 1.61% (active)
N#Cc1c2cccnc2c2nnc3cc(Cl)c(Cl)cc3n12 | 23.3%
COc1ccc(-n2c(SCc3cc(OC)c(OC)c(OC)c3)nc3ccc(C)cc3c2=O)c(OC)c1 | -44.3% (active)
CCNC(=S)n1nc(SC)c(C(=O)OCC)c1N | 100%
CC(C)(C)n1cc(-c2ccnc(NCCCNS(=O)(=O)c3ccc(Cl)cc3)c2)c(-c2cccc(O)c2)n1 | -46.1% (active)

SMILES | growth
Nc1nc(N)c(N=Nc2ccccc2)c(-c2ccccc2)n1 | 71.4%
CN1CCN(c2ccc3nc(-c4[nH]ncc4Nc4ncnc5c4OCCCN5)[nH]c3c2)CC1 | -28.7% (active)
C=C1C(=O)O[C@H]2[C@H]1CC/C(COC(=O)NCc1c[nH]c3ccc(F)cc13)=C\CC[C@@]1(C)O[C@@H]21 | -32.4% (active)
COc1cc(OC)cc(C(=O)Nc2cnc(Nc3ccc(N4CCOCC4)nc3)nc2Oc2ccc(C(F)(F)F)cc2)c1 | 94.7%
NCC(O)C(O)C(O)C(O)CO (stereo not given) | 114%
CC/C=C\C/C=C\C[C@H]1C/C=C2/C(=O)C=C[C@H]2C/C=C\CCC(=O)O1 | -5.31% (active)
OCC1OC(n2cnc3c(N/N=C\c4ccccn4)ncnc32)C(O)C1O (stereo not given) | 6.17% (active)
Cc1cc(C(=O)CCCC(=O)c2cc(C)c(O)c(C)c2)cc(C)c1O | 84.6%
O=C1/C(=C\c2ccc[nH]2)c2ccccc2N1c1ccccc1 | 94.4%
CCOc1cc(/C=C/C(=O)CC(=O)/C=C/c2ccc(OC(=O)CNCCN(CC)CC)c(OCC)c2)ccc1OC(=O)CNCCN(CC)CC | -30.5% (active)
CN(C)c1ccc(N=C2C=CC(=O)C=C2)cc1 | 111%
Nc1cc2c(cc1Br)-c1cc(Cl)ccc1C2=O | 83.8%
CNS(=O)(=O)Nc1nccc(Cc2c(C)c3ccc(Oc4ncccn4)cc3oc2=O)c1F | 27.9%
O=C1/C(=C/c2ccc([N+](=O)[O-])o2)Oc2ccc(Cl)cc21 | -21.3% (active)
Cc1ccc2nc(-c3ccc(OCC(=O)N=Nc4c(O)[nH]c5ccccc45)cc3)[nH]c2c1 | 88.9%
Cc1ccc(-n2cc(-c3ccccc3)c3c2N=NN2CCN=C32)cc1 | 101%
O=C(/C=C/c1cccnc1)c1ccccc1 | 89.8%
CCN=C1C=CC(=C(c2ccc(N)cc2)c2ccc(N(CC)CC)c(C)c2)C=C1 | -11% (active)
C=C1C(=O)O[C@H]2[C@H]1CC/C(COC(=O)NCc1nc3ccccc3[nH]1)=C\CC[C@@]1(C)O[C@@H]21 | 17%
CC(C)OC(=O)NNC(=O)c1ccncc1 | 85.2%
